# Measurements published in PubChem BioAssay AID540358 (NMMLSC, 2011).
# Where “and” joins values, the source holds several entries; their conditions need not be identical. Identical values can stand only once. Among all 1,100 compounds or so, about 260 (24%) were called active. The list is a sample of the results. A number with no mark means an inactive call.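 The calls were made as follows: active = surface receptor percent response at or below 58%, roughly 3 SD from nonfluorescent compounds; inactive = the rest.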
# Target: Beta-2 adrenergic receptor (Homo sapiens) (UniProt P07550)
# Sequence (P07550 whole entry, looked up): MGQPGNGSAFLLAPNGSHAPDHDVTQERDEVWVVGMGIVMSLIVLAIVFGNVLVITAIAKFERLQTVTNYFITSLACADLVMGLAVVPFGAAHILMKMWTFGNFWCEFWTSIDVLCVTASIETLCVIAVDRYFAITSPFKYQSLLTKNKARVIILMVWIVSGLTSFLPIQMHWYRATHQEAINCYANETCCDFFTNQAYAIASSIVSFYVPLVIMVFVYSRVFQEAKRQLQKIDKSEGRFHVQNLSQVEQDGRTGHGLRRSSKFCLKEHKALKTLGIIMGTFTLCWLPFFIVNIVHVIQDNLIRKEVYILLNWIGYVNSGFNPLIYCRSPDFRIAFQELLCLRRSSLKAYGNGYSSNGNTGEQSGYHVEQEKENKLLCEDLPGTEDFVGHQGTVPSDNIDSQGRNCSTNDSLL
# Test: beta2AR agonists via receptor internalization, confirmation, cell-based, FAP fluorogen, flow cytometry, single point, cherry pick 1 (AID 540358)
# Details: Am2.2-beta2AR cells, at 10 µM, hits give low values
row,Compound,percent response (surface receptor)
1,CSc1ccc(CNC(=O)c2ccc(NC(=O)C3=CSCCO3)cc2)cc1,17.5% (active)
2,COc1cc(C#Cc2ccc3cc(CCCO)oc(=O)c3c2)cc(OC)c1,68.2%
3,CCN1CCC2(CC1)N=C(c1ccc(F)cc1)C(=S)N2C(=O)c1ccc(C)cc1,92.8%
4,Cc1ccc(Sc2cc(N3CCOCC3)nc(-c3ccccc3)n2)cc1,22.9% (active)
5,COc1ccc2c(c1OC)C(=O)OC2Nc1nc(-c2ccccc2)cs1 (stereo unspecified),99.6%
6,O=C1C(=O)N(CC2COc3ccccc3O2)c2ccccc21 (stereo unspecified),95.3%
7,O=C(C1CCN(c2nnc(-n3cccc3)s2)CC1)N1CCc2ccccc2C1,146%
8,CCCOc1ccc(C(=O)C(CCC(CNCC)C(=O)c2ccc(OCCC)cc2)CNCC)cc1 (stereo unspecified),61%
9,COc1ccc(-n2nc3c(N4CCC(C(=O)NCc5ccccc5)CC4)nnc(C)c3c2C)cc1,152%
10,Cc1ccc(OCC(=O)Nc2ccc(-c3nc4ncccc4o3)cc2)cc1,38.8% (active) and 23.3% (active)
11,CC(=O)Nc1ccc(CN2CCC(Oc3ccc(C(=O)N4CCCC4)cc3)CC2)cc1,104%
12,COc1ccc(OC)c(NC(=O)c2sc3nc(C)cc(C)c3c2N)c1,34.7% (active)
13,Cc1cc(S(=O)(=O)N2CCOCC2)ccc1OCC(=O)Nc1cccc(C(F)(F)F)c1,99%
14,CC(CCc1ccccc1)NCC(O)c1cccc([N+](=O)[O-])c1 (stereo unspecified),119%
15,CCOC(=O)c1ccc(NC(=O)Cn2nnc(-c3ccc(C)cc3)n2)cc1,12.3% (active) and 4.86% (active)
16,CCCN(CCc1ccccc1)C1CCc2c(O)cccc2C1 (stereo unspecified),111%
17,CC(=O)c1cccc(NC(=O)COc2ccc(S(=O)(=O)N3CCOCC3)cc2)c1,120%
18,C=CCNC(=S)N/N=C/c1ccc(C)s1,110%

row,Compound,percent response (surface receptor)
1,CCOc1ccc(NC(=O)COc2ccc(S(=O)(=O)N3CCCC3)cc2)cc1,104%
2,COc1ccc(C(CCNCc2ccccc2F)c2ccc(F)cc2)cc1 (stereo unspecified),109%
3,COc1ccc(-c2ccnc(SCC(=O)N3CCOCC3)n2)cc1,104%
4,Oc1ccc(N=Cc2sc3ccccc3c2Cl)cc1,101%
5,O=C(Nc1ccc2c(c1)OCCO2)C(c1ccc(F)cc1)N1CCCCC1 (stereo unspecified),112%
6,CCCCCCCCCCOC(=O)Cn1c(COc2ccc(C)cc2)[n+](C)c2ccccc21,108%
7,O=C(NCCCn1ccnc1)C1CCCN(S(=O)(=O)c2cc(Cl)ccc2Cl)C1 (stereo unspecified),17.8% (active)
8,CSc1ccc(CCNC(=O)C2CCN(c3nnc(-n4cccc4)s3)CC2)cc1,60.9%
9,OC(CNCc1ccc(Cl)c(Cl)c1)c1ccccc1 (stereo unspecified),110%
10,CCOc1ccccc1NC(=O)COc1ccc(S(=O)(=O)N2CCCC2)cc1,128%
11,O=S(=O)(Nc1ccc2[nH]ncc2c1)c1ccccc1Cl,89.6%
12,COc1ccc(OC)c(S(=O)(=O)N(C)CC(=O)N2CCN(c3ccccc3)CC2)c1,88.9% and 123%
13,COc1ccc(S(=O)(=O)N2CCCC(C(=O)Nc3ccc(NC(=O)c4ccccn4)cc3)C2)cc1 (stereo unspecified),44.1% (active)
14,CCOc1ccccc1N1C(=O)CC(Sc2nccc(C)n2)C1=O (stereo unspecified),106%
15,CC(=O)Nc1ccc(Nc2c3ccccc3nc3ccccc23)cc1,80.8%
16,Cc1ccc(Cl)cc1NC(=O)CN1CCN(S(=O)(=O)N2CCOCC2)CC1,93.5%
17,CC(=O)c1ccc(NC(=O)c2ccc3c(Cl)c4c(nc3c2)CCCC4)cc1,66.5%
18,N#Cc1cccc(NC(=O)COC(=O)c2ccccc2C(=O)c2ccc(Cl)c([N+](=O)[O-])c2)c1,85.9%
